Data: PubChem BioAssay (Tox21)
“And” between values parts separate entries of the source, which are not always exact repeats. Equal values may be shown once. A number with no mark means an inactive call. Inconclusive results are not listed. Where a call stands in place of a potency, no number is given. The source made the active and inactive calls. Unless noted, the call rests on the fitted dose curve; in most records, active means well fitted curve in the direction sought with a large enough effect in the repeat runs; inconclusive means weak or mixed curves; inactive means no such curve, though single readings can be large; an effect the other way counts as inactive or inconclusive.

How the values were obtained:
[1] = qHTS assay for small molecule agonists of the p53 signaling pathway (AID 651631; calls by dose curve; further: nearly all actives have a fitted effect of over 15% in size; further: potency means the concentration at half of the fitted maximal effect)
How it was run: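 HCT-116 cells carrying a beta-lactamase reporter under p53 response elements were dosed with compound for 16 h at 37 °C. LiveBLAzer B/G FRET substrate was then added for 2 h at room temperature, and fluorescence intensity was read to detect pathway agonism.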

[2] = qHTS assay for small molecule agonists of the p53 signaling pathway - cell viability (AID 651633; calls by dose curve;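 further: p53RE-bla HCT reporter cells with a stable beta-lactamase p53 reporter; series mostly up to about 83 µM; nearly all actives have a fitted effect of over 30% in size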)
How it was run: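 Viability counter-read: CellTiter-Glo luminescence (30 min, room temperature) in the same p53RE-bla plates. These plates had been exposed to compounds for 16 h at 37 C.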

[3] = qHTS assay for small molecule disruptors of the mitochondrial membrane potential - cell viability (AID 720634; calls by dose curve;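 further: human HepG2 liver cancer cells; series mostly up to about 83 µM; nearly all actives have a fitted effect of over 20% in size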)
How it was run: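 Human hepatoma HepG2 cells were treated for 1 hr with test chemicals, then given m-MPI dye and CellTiter-Glo. Cell viability reflects luminescence proportional to cellular ATP.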

[4] = qHTS assay to test for compound auto fluorescence at 590 nm (red) in HepG2 cells (AID 720674)
How it was run: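 1 hr compound incubation on HepG2 cells, 37 C, 5% CO2; plate read ex 540 nm / em 590 nm; intensities reported as Rose Bengal sodium equivalents.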

[5] = qHTS assay to test for compound auto fluorescence at 535 nm (green) in HepG2 cells (AID 720675)
[6] = qHTS assay to test for compound auto fluorescence at 460 nm (blue) in HEK293 cells (AID 720678)
How it was run: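 After cell attachment (4-5 hr, 37C), compounds were pinned onto HEK293 monolayers in 10% dialyzed FBS medium. The blue channel (405/460 nm) was read following overnight culture. Equivalency was calculated against triamterene.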

[7] = qHTS assay to test for compound auto fluorescence at 590 nm (red) in HEK293 cells (AID 720679)
How it was run: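 Plates of HEK293 cells (10% dialyzed FBS) are treated with 23 nL compound or DMSO vehicle after a 4-5 hr attachment period, incubated overnight at 37C, and read for red fluorescence at 540/590nm.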

[8] = qHTS assay to test for compound auto fluorescence at 535 nm (green) in HEK293 cells (AID 720680)
[9] = qHTS assay to test for compound auto fluorescence at 460 nm (blue) in HEK293 cell free culture (AID 720681)
How it was run: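 Blue fluorescence (Ex 405/Em 460 nm, triamterene-equivalent) was read immediately after pin transfer of compound or DMSO into medium (DMEM, 10% FBS) without cells.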

[10] = qHTS assay to test for compound auto fluorescence at 590 nm (red) in HEK293 cell free culture (AID 720683)
How it was run: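 Red-channel autofluorescence of compounds in culture medium (DMEM, 10% FBS), no cells, measured at 540/590 nm. Rose Bengal sodium is the reference fluorophore for equivalence.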

[11] = qHTS assay to test for compound auto fluorescence at 590 nm (red) in HepG2 cell free culture (AID 720684)
How it was run: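 Plate contents were MEM with 10% FBS plus test compound or DMSO, no cells. Fluorescence was recorded with 540 nm excitation and 590 nm emission.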

[12] = qHTS assay to test for compound auto fluorescence at 460 nm (blue) in HepG2 cell free culture (AID 720685)
How it was run: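 Compound (23 nL) or DMSO pinned into cell-free MEM with 10% FBS; blue fluorescence read at 405/460 nm excitation/emission, expressed as auto-fluorescence equivalency to triamterene.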

[13] = qHTS assay to test for compound auto fluorescence at 535 nm (green) in HepG2 cell free culture (AID 720686)
[14] = qHTS assay to test for compound auto fluorescence at 460 nm (blue) in HepG2 cells (AID 720687)
How it was run: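 Blue-channel autofluorescence (Ex/Em 405/460 nm, triamterene-equivalent) was measured after 1 hr compound exposure at 37 C, 5% CO2. Cells were HepG2, plated overnight at 37 C in MEM plus 10% FBS.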

[15] = molecular target: Glucocorticoid receptor (Homo sapiens) (UniProt P04150); experiment: qHTS assay to identify small molecule agonists of the glucocorticoid receptor (GR) signaling pathway (AID 720691; active means well fitted activation curve with a large enough effect in the signal ratio in the repeat runs, not every such curve was filed as active; the % refers to the signal ratio)
Glucocorticoid receptor (Homo sapiens), sequence (P04150 whole entry, looked up): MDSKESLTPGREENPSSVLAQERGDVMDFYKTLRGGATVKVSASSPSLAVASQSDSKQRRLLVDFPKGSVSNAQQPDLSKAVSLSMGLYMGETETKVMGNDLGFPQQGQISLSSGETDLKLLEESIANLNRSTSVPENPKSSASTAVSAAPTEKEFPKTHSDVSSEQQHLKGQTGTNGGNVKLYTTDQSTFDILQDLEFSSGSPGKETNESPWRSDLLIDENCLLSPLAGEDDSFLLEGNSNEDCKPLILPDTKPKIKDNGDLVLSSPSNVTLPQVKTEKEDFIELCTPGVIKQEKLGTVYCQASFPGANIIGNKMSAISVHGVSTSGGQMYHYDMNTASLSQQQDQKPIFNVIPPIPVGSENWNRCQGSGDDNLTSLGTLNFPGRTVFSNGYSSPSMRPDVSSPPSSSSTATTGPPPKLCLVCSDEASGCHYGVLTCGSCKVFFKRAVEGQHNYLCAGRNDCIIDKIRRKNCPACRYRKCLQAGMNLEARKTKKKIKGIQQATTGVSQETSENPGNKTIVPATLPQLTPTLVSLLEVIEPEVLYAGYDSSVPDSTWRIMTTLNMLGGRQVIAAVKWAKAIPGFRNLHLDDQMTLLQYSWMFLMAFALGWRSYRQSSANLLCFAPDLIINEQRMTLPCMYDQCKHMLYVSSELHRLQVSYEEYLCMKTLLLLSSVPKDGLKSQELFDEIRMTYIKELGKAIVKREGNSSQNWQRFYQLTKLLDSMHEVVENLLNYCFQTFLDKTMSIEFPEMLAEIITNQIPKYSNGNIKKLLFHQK
How it was run: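 Beta-lactamase reporter activity, read as fluorescence intensity, was measured in GR-bla HeLa cells exposed to compounds for 18 h at 37 C and then loaded with LiveBLAzer B/G FRET substrate for 2 h at room temperature.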

[16] = molecular target: Glucocorticoid receptor (Homo sapiens) (UniProt P04150); experiment: qHTS assay to identify small molecule antagonists of the glucocorticoid receptor (GR) signaling pathway (AID 720692; active means well fitted inhibition curve with a large enough effect in the signal ratio in the repeat runs, not every such curve was filed as active; the % refers to the signal ratio; further: potency means the concentration at half of the fitted maximal effect)
How it was run: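 Fluorescence from cleaved LiveBLAzer B/G FRET substrate reports GRE-driven beta-lactamase in HeLa cells; compounds are tested against 5 nM dexamethasone (final) over 18 h at 37 C, substrate incubation 2 h at room temperature.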

[17] = qHTS assay to test for compound auto fluorescence at 535 nm (green) in HEK293 cell free culture (AID 720682)
How it was run: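 Green-label autofluorescence (485 nm excitation, 535 nm emission) measured on compound added to cell-free culture medium (DMEM, 10% FBS). Output is expressed relative to fluorescein.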

[18] = qHTS assay for small molecules that induce genotoxicity in human embryonic kidney cells expressing luciferase-tagged ATAD5 - cell viability (AID 651634; calls by dose curve; further: nearly all actives have a fitted effect of over 25% in size)
How it was run: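 Live-cell protease activity (CellTiter-Fluor, fluorescence) indicates viability. HEK293T cells with luciferase-tagged ATAD5; 15.5 hr compound treatment at 37C.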

[19] = qHTS assay for small molecule disruptors of the mitochondrial membrane potential (AID 720635); further: potency means the concentration at half of the fitted maximal effect
How it was run: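 Mitochondrial membrane potential tracked with Mito-MPS dye, red aggregates (ex 540/em 590 nm) against green monomers (ex 490/em 535 nm). Compound treatment 1 hr at 37C, dye 30 min in HepG2.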

Row | SMILES | Potency [1] | Potency [2] | Potency [3] | outcome [4] | outcome [5] | outcome [6] | outcome [7] | outcome [8] | outcome [9] | outcome [10] | outcome [11] | outcome [12] | outcome [13] | outcome [14] | outcome [15] | Potency [16] | outcome [17] | Potency [18] | Potency [19]
1 | O=[N+]([O-])c1cccc2cccnc12 | inactive | inactive | inactive | inactive | inactive | inactive | inactive | inactive | inactive | inactive | inactive | inactive | inactive | inactive | inactive | inactive |  |  | 
2 | CNC(=O)O/N=C(\C)SC | inactive | inactive | inactive | inactive | inactive | inactive | inactive | inactive | inactive | inactive |  | inactive | inactive | inactive | inactive | inactive | inactive |  | 
3 | BrCCCCCCBr | inactive | inactive | inactive |  | inactive | inactive | inactive | inactive |  | inactive | inactive | inactive | inactive | inactive | inactive | inactive | inactive | inactive | inactive
4 | O=C(O)c1ccc2[nH]cc(CCCCN3CC=C(c4ccccc4)CC3)c2c1 | inactive | inactive | inactive | inactive | inactive | inactive | inactive |  | inactive |  | inactive | inactive | inactive | inactive | inactive | inactive | inactive | inactive | inactive
5 | CC(C)(C)NCC(O)c1cc(Cl)c(N)c(Cl)c1 (centres undefined) | 1.33 µM (active) | inactive | inactive | inactive | inactive | inactive | inactive | inactive | inactive | inactive |  | inactive | inactive |  |  |  | inactive | inactive | 
6 | CSc1ccc(C(=O)C(C)(C)N2CCOCC2)cc1 | inactive | inactive | inactive |  | inactive | inactive | inactive | inactive | inactive | inactive |  | inactive | inactive | inactive |  |  | inactive | inactive | 
7 | CC(C1CC1)C(O)(Cn1cncn1)c1ccc(Cl)cc1 (centres undefined) | inactive | inactive | inactive | inactive | inactive | inactive | inactive | inactive |  | inactive | inactive |  | inactive | inactive |  |  | inactive | inactive | 
8 | CN/C(=N\[N+](=O)[O-])NCC1CCOC1 (centres undefined) | inactive |  | inactive | inactive | inactive | inactive | inactive | inactive | inactive | inactive | inactive | inactive | inactive |  | inactive | inactive | inactive | inactive | 
9 | C[C@]1(O)CC[C@H]2[C@@H]3CCC4=CC(=O)CC[C@]4(C)[C@@]3(F)[C@@H](O)C[C@@]21C | inactive |  | inactive | inactive | inactive | inactive | inactive | inactive |  |  | inactive | inactive | inactive | inactive | inactive | 1.51 µM (active) and 620 nM (active) | inactive | inactive | inactive
10 | CCCCc1c(C)nc(NCC)[nH]c1=O | inactive |  | inactive | inactive | inactive | inactive | inactive | inactive | inactive | inactive | inactive |  | inactive | inactive | inactive | inactive | inactive | inactive | 
11 | CCCCCCI | inactive | inactive | inactive | inactive | inactive | inactive | inactive | inactive | inactive | inactive | inactive | inactive | inactive | inactive |  |  | inactive |  | inactive
12 | c1cc[c]([Hg][c]2ccccc2)cc1 | 15.4 µM (active) |  | inactive | inactive | inactive | inactive | inactive | inactive |  | inactive |  |  | inactive |  | inactive | 347 nM (active) | inactive | inactive | 15.4 µM (active)
13 | Cc1ncc(CNC(=O)N(CCCl)N=O)c(N)n1 | inactive | inactive | inactive | inactive | inactive | inactive | inactive | inactive | inactive |  | inactive | inactive | inactive | inactive | inactive | inactive | inactive | inactive | inactive
